ATG4B inh: inhibitors of human ATG4B cysteine protease. actives 0.51% (n = 340,000). Q9Y4P1. AID 504462. inhibition, % at 8.33 µM. ATG4B cleavage of LC3-PLA2, NBD-HPC fluorescence, 1 h; in the data active means inhibition above about 40%
Calb FLC: affects C. albicans growth with fluconazole | AID 1979 | actives 0.57% (n = 300,000) | C. albicans CaCi-2 (fluconazole-resistant clinical isolate) + fluconazole, Alamar Blue growth, 48 h | growth inhibition, % (concentration not given with the values);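 active means growth inhibition above about 58% in most replicates, limit read from the data, passing the limit was not always enough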;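 further: all wells also contain fluconazole at 8 µg/ml as a sub-toxic cotreatment; 0% = median of DMSO wells and 100% = median of geldanamycin control wells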
NadD block: NadD (S. aureus) enzyme inhibition. purified NadD enzyme, colorimetric absorbance read-out. inhibition, % at 20 µM. actives 0.78% (n = 360,000). AID 602399; in the data active means inhibition above about 26%
Mot1-301 SUMO: SUMOylation pathway inhibition by Mot1-301 growth rescue; actives 1% (n = 320,000); S. cerevisiae Mot1-301 growth rescue, ATP luminescence, 38.5C; percent above DMSO median, 100 means doubled; AID 2716; growth rescue, % at 18.8 µM;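 active means every valid replicate shows activation above 250% relative to neutral control wells; inactive means the rest, any valid replicate at or below 250%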;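 further: OY570 slx delta 5 strain wells were the positive control but not used for scaling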
FAS TE block: blocks the thioesterase domain of human fatty acid synthase. recombinant FAS-TE, OMFH fluorogenic substrate, fluorescence endpoint. AID 602261. actives 0.67% (n = 360,000). P49327. inhibition, % at 15 µM;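 active means compounds whose normalised, plate-corrected inhibition of enzyme fluorescence in the single-dose primary screen is 50% or more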;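 further: 0% = DMSO with enzyme and 100% = substrate without enzyme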
* hit, by the source's call; · = not tested or not shown; ! = not active in a repeat. A selection: hits, their analogues and other compounds. The true share with any hit is near 3.1%.

SMILES | ATG4B inh | Calb FLC | NadD block | Mot1-301 SUMO | FAS TE block
CNC(=S)Nc1cc(Cl)ccc1Oc1ccccc1 | 10 | -11 | 5 | -3 | -5
CC(C)NC(=O)Nc1cccc2c1O[C@H](CN(C)C(=O)NC1CCCCC1)[C@H](C)CN([C@H](C)CO)C2=O | 8 | · | -6 | 26 | 1
CN(Cc1ccccc1)C(=O)c1ccc(NC(=O)C2=CSCCO2)cc1 | -8 | 11 | 1 | 202 | -7
CC(C)(C)OC(=O)NCCCC[C@H](NC(=O)c1nc[nH]c1C(=O)NCc1ccccc1)C(=O)OC(C)(C)C | -6 | 5 | -3 | 12 | 55*
COc1ccccc1-c1nc(SCC(=O)Nc2cc(C)on2)c2c(=O)n(C)c(=O)n(C)c2n1 | 5 | -2 | -4 | 14 | -8
Cc1ccccc1NC1=C/C(=N\S(=O)(=O)c2cccs2)c2ccccc2C1=O | 95* | 34 | 0 | -6 | 32
CCOC(=O)c1cc(-c2ccc(C)o2)nn1CCC#N | -7 | -3 | 1 | 347* | -2
CCN(CCS(=O)(=O)c1ccc(Br)cc1)Cc1nc2ccccc2c(=O)[nH]1 | -5 | · | 3 | -3 | 2
COc1ccc(N2CCN(C(=O)c3ccc4c(c3)NC(=O)C(CSCc3ccccc3F)N4)CC2)cc1 (configuration not stated) | · | · | 56* | · | -16
CCOc1ccc(OCC(=O)NCCS(=O)(=O)N2CCN(c3ccccc3)CC2)cc1 | · | · | 8 | · | -7
COc1ccc2c(c1OC)C(=O)OC2C1c2c(cc3c(c2OC)OCO3)CCN1C (configuration not stated) | 3 | 3 | -1 | 484*! | -1
CN1CCc2c(sc(NC(=O)c3cc4cc([N+](=O)[O-])ccc4s3)c2C(N)=O)C1 | · | 97* | · | · | ·
Cc1cccc(-n2nc3c(c2NC(=O)c2ccc(S(=O)(=O)N4CCOCC4)cc2)CSC3)c1C | -3 | · | 7 | · | 6
COc1ccc(CC(=O)Nc2cc(F)ccc2F)cc1S(=O)(=O)N1CCOCC1 | · | · | -7 | · | -7
Cc1cc(N/N=C2\CC(C)CC(C)(C)C2)nc2ccccc12 (configuration not stated) | 3 | 87* | -4 | · | 4
CS(=O)(=O)N(CC(=O)Nc1cccc([N+](=O)[O-])c1)c1ccccc1 | -4 | -1 | -5 | -22 | 6
COCc1nc2sc3c(c2c(=O)[nH]1)CCCC3 | 4 | 2 | 1 | 481* | -10
CN(CC(=O)Nc1cccc(S(=O)(=O)N(C)C)c1)Cc1ccccc1 | -3 | -2 | -3 | 121 | 1
O=C(OCC(=O)N1CCCCCC1)c1cccc(Cl)c1 | -5 | · | -5 | -3 | 1
CCCC1C(c2ccco2)NC(c2ccco2)CC1(C)O (configuration not stated) | 0 | 89* | 0 | -23 | -7
Cc1ccc2c(c1)C(=O)C(=O)N2CC(=O)Nc1ccccc1NC(=O)c1ccccn1 | 14 | -42 | -6 | -10 | -2
O=c1oc(Cl)c(Cl)c2ccccc12 | 3 | · | 1 | 74 | 92*
CCN(C(=O)C(C)Sc1nnc(-c2ccncc2)n1C)C1CCCCC1 (configuration not stated) | -11 | · | -4 | -4 | -6
COc1ccc(S(N)(=O)=O)cc1C(=O)OCC(=O)N1CCCC(C)C1 (configuration not stated) | -7 | · | -5 | -5 | -4
Cc1c(C(=O)OCC(=O)c2ccc3c(c2)OCCO3)oc2ccccc12 | 18 | -3 | -8 | 312* | 6
SMILES | ATG4B inh | Calb FLC | NadD block | Mot1-301 SUMO | FAS TE block
COc1cccc(/C=N/Nc2cc(-n3nc(C)cc3-c3ccccc3)ncn2)c1O | 3 | 82* | 29 | -24 | 37
CCn1c(COc2ccc(=O)n(-c3ccccc3)n2)nnc1SCc1cccc(OC)c1 | -6 | 85* | 3 | -4 | -7
O=C(OCn1ncc(Cl)c(Cl)c1=O)c1ccc(C(F)(F)F)cc1 | -6 | 106* | -2 | · | 33
O=C(Cc1ccc(Cl)cc1)Nc1ccc(N2CCCC2)cc1 | -5 | 3 | 30 | 28 | -7
Cc1csc(NC(=O)CCC(=O)N(CC(=O)NC2CCCC2)Cc2ccccc2)n1 | -5 | -8 | -7 | -10 | -2
CN1CCN(C(c2cccnc2)c2ccc3cccnc3c2O)CC1 (configuration not stated) | -3 | 89* | 0 | 174 | -7
